An excerpt weighted towards active compounds, which were near 7.7% of everything screened.
Sm TGR inh: qHTS Assay for the Inhibitors of Schistosoma Mansoni Peroxiredoxins. Schistosoma mansoni thioredoxin glutathione reductase (TGR), Q962Y6. AID 485364, 2010. 360,000 compounds, 3% hits. purified TGR, DTNB reduction, TNB absorbance 405 nm. Potency, µM (top dose mostly 114 µM), inactives show at the top dose activity change, negative = inhibition, hits mostly inhibitors; note: potency is the fitted concentration of half-maximal effect; nearly all actives have a fitted effect of over 60% in size
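Kinetic colorimetric format: TGR-catalysed, NADPH-driven DTNB reduction monitored via TNB absorbance. Enzyme dispensed at 20 nM; compound exposure 15 min at room temperature before reaction start.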
Giardia FBPA inh-1: qHTS Assay for Inhibitors of Fructose-1,6-bisphosphate Aldolase from Giardia Lamblia; A8B2U2; purified Giardia FBPA; 290,000 compounds, 0.71% hits; Potency, µM (top dose mostly 59.6 µM), without a hit: top-dose activity, negative = inhibition, usual class: inhibitors; note: potency is the fitted concentration of half-maximal effect; nearly all actives have a fitted effect of over 55% in size
Target sequence (A8B2U2 whole entry, looked up): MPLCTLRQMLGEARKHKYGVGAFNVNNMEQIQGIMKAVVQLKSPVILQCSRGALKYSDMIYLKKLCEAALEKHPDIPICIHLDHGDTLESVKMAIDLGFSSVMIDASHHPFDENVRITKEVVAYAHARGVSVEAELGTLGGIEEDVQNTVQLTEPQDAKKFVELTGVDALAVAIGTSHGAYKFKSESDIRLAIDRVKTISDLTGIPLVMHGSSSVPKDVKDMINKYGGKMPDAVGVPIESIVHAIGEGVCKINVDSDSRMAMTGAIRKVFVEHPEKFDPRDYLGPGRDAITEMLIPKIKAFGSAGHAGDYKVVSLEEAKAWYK
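40 nM FBPA preincubated 10 min at RT with compound (up to 57.5 uM final), then substrate plus GAPDH/TPI/NAD/arsenate coupling and diaphorase/resazurin added. Fluorescence read after 20 min at RT, 525/598 nm.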
HCMV inh: qHTS Assay for inhibitors of the human cytomegalovirus (HCMV); HFF cells, HCMV-luciferase reporter, 72 h; active compounds read low; activity change, negative = inhibition, % at 57.5 µM; 410,000 compounds, 4.5% hits; AID 1259415, 2018; in the data active = activity change below about -60%; inconclusive = no clear call, values can overlap the other calls; inactive = above about -39%
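Two-dose cell screen: HFF monolayers treated with compounds and infected with luciferase-expressing HCMV at 1 PFU/cell, 72 h at 37C, then lysed for luciferase measurement.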
RE007 growth inh: qHTS Assay for Inhibitors of the HIV-1 protein Vpr | S. pombe RE007 Vpr strain, BacTiter-Glo ATP luminescence, 24 h | Potency, µM (highest dose often 92.2 µM), without a hit: top-dose activity change, negative = less growth, most hits filed as inhibitors | 360,000 compounds, 0.21% hits; active = well fitted falling curve with a large enough effect; inconclusive = small, poorly fitted or top-dose-only effect; inactive = no such curve, though single readings can be large or run the other way; note: potency is the fitted concentration of half-maximal effect; nearly all actives have a fitted effect of over 50% in size
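Fission yeast strain RE007, carrying one chromosomally integrated HIV-1 vpr copy, was seeded at OD 0.01 in PMG+AL medium with 23 nL pinned compound. After 24 h at 30 °C and 99% humidity, viability was read by BacTiter-Glo luminescence.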
FMDV inh: High Throughput Screening for Foot and Mouth Disease Virus Antivirals. FMDV antiviral cell-based qHTS. 410,000 compounds, 1.2% hits. AID 1159524, 2015. Potency, µM (highest dose often 57.9 µM), without a hit: top-dose activity change, negative = inhibition, actives largely listed as inhibitors; calls by dose curve; tested in HEK293T cells; note: read-out not given here; potency is the fitted concentration of half-maximal effect; nearly all actives have a fitted effect of over 45% in size
Tb PYK inh: qHTS of Trypanosoma Brucei Inhibitors | pyruvate kinase (Trypanosoma brucei), Q57TT1 | TbPYK enzyme, Kinase-Glo Plus ATP luminescence, 45 min | Potency, µM (doses to about 76.8 µM), inactives show at the highest dose activity, negative = inhibition, most hits filed as inhibitors | 410,000 compounds, 0.12% hits | AID 624173, 2012; note: potency is the fitted concentration of half-maximal effect; nearly all actives have a fitted effect of over 50% in size
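Luminescence from Kinase-Glo Plus, added after a 45-minute room-temperature reaction, served as the end-point read-out. The enzyme and substrate were preincubated with compound before ADP (130 uM final) initiated turnover. Concentration-effect curves came from normalized qHTS data.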
Giardia growth: qHTS Assay for Inhibitors of Fructose-1,6-bisphosphate Aldolase from Giardia Lamblia: Giardia lamblia growth inhibition; shares compounds with Giardia FBPA inh-1; Giardia lamblia trophozoite growth inhibition; Potency, µM (top dose mostly 57.5 µM), for inactives: at the highest dose activity change, negative = inhibition, hits mostly inhibitors; 1,500 compounds, 5% hits; AID 2785, 2010;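 note: potency is the fitted concentration of half-maximal effect; trophozoites exposed to compound for 48 h at 37 °C; nearly all actives have a fitted effect of over 70% in size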
Mammal cell tox: qHTS Assay for Inhibitors of Fructose-1,6-bisphosphate Aldolase from Giardia Lamblia: Mammalian cellular toxicity | shares compounds with Giardia FBPA inh-1 | mammalian cell viability counter-screen, qHTS | Potency, µM (highest dose often 57.5 µM), for inactives: at the top dose viability change, negative = toxicity, hits mostly inhibitors | 1,500 compounds, 4% hits;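 note: Chinese hamster ovary cells used as mammalian cytotoxicity surrogate; viability measured as cellular ATP by luminescence; potency is the fitted concentration of half-maximal effect; compound exposure lasted 48 h before reading; nearly all actives have a fitted effect of over 60% in size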
Giardia FBPA inh-2: qHTS Assay for Inhibitors of Fructose-1,6-bisphosphate Aldolase from Giardia Lamblia: Primary screen confirmation; shares compounds with Giardia FBPA inh-1; purified Giardia aldolase enzyme activity, qHTS; Potency, µM (highest dose often 57.5 µM), without a hit: at the highest dose activity change, negative = inhibition, most hits filed as inhibitors; 1,500 compounds, 5% hits; note: potency is the fitted concentration of half-maximal effect; nearly all actives have a fitted effect of over 45% in size
Rabbit aldolase: qHTS Assay for Inhibitors of Fructose-1,6-bisphosphate Aldolase from Giardia Lamblia: Rabbit FBPA Selectivity. shares compounds with Giardia FBPA inh-1. Rabbit muscle FBPA enzyme inhibition, selectivity counter-screen. Potency, µM (titrated, usually from 57.5 µM), for inactives: top-dose activity, negative = inhibition, hits mostly inhibitors. 1,500 compounds, 4% hits; note: potency is the fitted concentration of half-maximal effect; nearly all actives have a fitted effect of over 60% in size
Target sequence (P00883 whole entry, looked up): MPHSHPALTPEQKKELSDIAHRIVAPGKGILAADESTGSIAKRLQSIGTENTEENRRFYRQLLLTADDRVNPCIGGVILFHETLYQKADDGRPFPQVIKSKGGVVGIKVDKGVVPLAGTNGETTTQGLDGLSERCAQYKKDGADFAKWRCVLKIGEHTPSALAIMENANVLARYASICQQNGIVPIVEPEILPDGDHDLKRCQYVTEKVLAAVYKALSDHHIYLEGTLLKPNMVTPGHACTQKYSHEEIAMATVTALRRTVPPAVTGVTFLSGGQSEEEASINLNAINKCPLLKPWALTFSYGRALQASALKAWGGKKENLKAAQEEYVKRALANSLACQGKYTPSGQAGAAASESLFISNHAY
GAPDH counter: qHTS Assay for Inhibitors of Fructose-1,6-bisphosphate Aldolase from Giardia Lamblia: Coupling assay counterscreen confirmation; shares compounds with Giardia FBPA inh-1; 1,500 compounds, 6% hits; Potency, µM (titrated, usually from 57.5 µM), for the others: at the top dose activity change, negative = inhibition, hits mostly inhibitors; AID 2795, 2010; GAPDH coupling enzyme counterscreen, biochemical, qHTS; note: potency is the fitted concentration of half-maximal effect; nearly all actives have a fitted effect of over 55% in size
An asterisk follows results filed as active; ? = inconclusive; . = not tested or not shown; [ ] = remark or other dose. Unless noted, calls come from the whole dose curve; as a rule, active = well fitted curve in the direction sought with a large enough effect; inconclusive = small, poorly fitted or top-dose-only effect, or another doubt; inactive = no such curve, though single readings can be large; an effect the other way counts as inactive or inconclusive. % is set by controls: 0 for no effect and ±100 for the full control effect.

SMILES	Sm TGR inh	Giardia FBPA inh-1	HCMV inh	RE007 growth inh	FMDV inh	Tb PYK inh	Giardia growth	Mammal cell tox	Giardia FBPA inh-2	Rabbit aldolase	GAPDH counter
Cc1ccc(C)c(N2CCN(c3cc(C)nc4c(-c5ccc(Cl)cc5)c(C)nn34)CC2)c1	2.4%	.	24.5	.	23.4%	7.3%	.	.	.	.	.
Cc1ccc(CNC(=O)C2CCN(S(=O)(=O)c3c(C)noc3/C=C/c3c(C)cc(C)cc3C)CC2)cc1	2.3%	.	43.6	.	-19.3%	-2.9%	.	.	.	.	.
CCCCCC(O)C=CC1C(O)CC(O)C1CC=CCCCC(=O)O (stereo not given)	.	.	8.5	13.6%	-3.0%	3.8%	.	.	.	.	.
CCOC(=O)CCCc1ccc(/C(C)=N/NC(N)=S)cc1	-25.3%	6.29µM*	-23.2	2.9%	-24.6%	-13.2%	13.2%[38.3 µM]	-1.3%	10.3%	9.5%	-3.2%
COC(=O)N/N=C/c1ccc([N+](=O)[O-])s1	-22.1%	-6.4%	-28.5	.	-10.9%	-28.7%	.	.	.	.	.
O=C(O)c1cccnc1C(=O)O	1.2%	0.629µM*	.	6.6%	-13.4%	-3.5%	8.5%[38.3 µM]	-3.3%	-5.9%	-5.8%	-4.9%
CC(=O)Nc1cccc(-c2csc(NCc3ccccc3)n2)c1	-6.7%	19.9µM*	-15.9	-15.1%	1.7%	-15.3%	18.0%	-6.6%	7.9%	8.2%	4.6%
Cc1ccc(/C(=N/Nc2ncnc3ccccc23)C(=O)O)cc1	-19.6%	14.1µM*	124.6	-6.5%	50.4%	-2.2%	15.6%	-1.0%	7.8%	-12.2%	-3.6%
COc1cc(/C=N/NC2=NS(=O)(=O)c3ccccc32)ccc1OC(C)=O	13.6%	11.2µM*	?	11.2%	11.5%	6.1%	7.2%	8.2%	6.8%	11.3%	7.8%
COc1ccc(-c2n[nH]c(=S)n2N)c(OC)c1	6.6%	9.98µM*	0.0	6.5%	-13.5%	-28.9%	-13.3%	-0.5%	0.4%	12.1%	10.2%
CC(C)c1ccccc1OCC(O)CN1CCN(S(=O)(=O)c2ccc([N+](=O)[O-])cc2)CC1 (stereo not given)	-5.8%	17.8µM*	23.1	8.3%	?	3.0%	5.62µM*	2.5%	-4.3%	-11.0%	-7.5%
CCc1cccc(C)c1NC(=O)C(C)Sc1nc2c(c(=O)[nH]1)CCCC2 (stereo not given)	-8.1%	.	-1.8	.	-14.9%	1.6%	.	.	.	.	.
CCCOC(=O)Nc1nc(-c2ccc(C)cc2)c(C)s1	6.6%	11.2%	?	?	20.4%	-6.1%	.	.	.	.	.
COc1cc(C(=O)O/N=C2\C=CC(=O)C=C2C)cc(OC)c1OC	3.16µM*	3.97µM*	?	-15.2%	?	-17.9%	-13.3%[38.3 µM]	?	28.2µM*	31.6µM*	31.6µM*
Cc1c(C(=O)O)c(C(=O)O)nc2ccc(N3CCOCC3)cc12	-16.8%	11.2µM*	.	.	.	.	24.6%	7.9%	?	-20.8%	?
C#CCN1C(=O)C(O)(CC(=O)c2ccc(OC)c(OC)c2)c2ccccc21 (stereo not given)	9.0%	3.6%	26.0	1.2%	?	-6.4%	.	.	.	.	.
C[C@H]1[C@@H](NS(=O)(=O)c2ccc(Cl)cc2)CC[C@@]23CCCN2C(=O)CCC[C@@H]13	.	.	22.9	.	.	.	.	.	.	.	.
Cc1ccccc1N1CCN(CC(=O)Nc2nccs2)CC1	0.0%	11.2µM*	-16.8	8.1%	-13.3%	1.2%	-15.3%	-4.2%	5.8%	6.3%	6.1%
CC(C)(C)NC[C@H](O)CSc1nc(-c2ccc(C(N)=O)s2)cs1	.	.	.	.	.	1.2%	.	.	.	.	.
CCc1nn2c(=O)cc(COC(=O)c3ccccc3NC(=O)COc3ccccc3C)nc2s1	0.9%	.	8.1	.	21.6%	-4.1%	.	.	.	.	.
COc1ccc(/C=N/NC2=NS(=O)(=O)c3ccccc32)cc1OC	8.4%	10µM*	-12.1	3.4%	-3.4%	-2.6%	11.3%[10.4 µM]	27.3%	13.4%	12.1%	-6.9%
CCN(CC)c1ccc(N=Nc2ncn[nH]2)cc1	-4.3%	3.54µM*	37.6	-23.6%	-15.3%	-7.1%	?	31.6µM*	-6.7%	1.0%	-14.8%
Cc1nc2c(=O)n(C)c(=O)nc-2n(C)n1	?	?	-103.1*	?	2.82µM*	4.2%	5.01µM*	15.8µM*	3.98µM*	3.98µM*	2.24µM*
O=C(O)C1CCc2sc3[nH]c(=S)n(-c4ccccc4)c(=O)c3c21 (stereo not given)	-25.2%	19.9µM*	33.2	-1.3%	1.0%	?	-5.9%[10.4 µM]	2.8%	-5.9%	5.4%	5.7%
Oc1ccc(Cl)cc1/C=C/c1ccc2cccc(O)c2n1	.	-23.3%	1.5	?	28.3%	-6.1%	.	.	.	.	.
COc1ccc(CCNC(=O)c2cccc(-n3cnc4cccnc43)c2C)cc1OC	-3.8%	.	0.0	.	-6.8%	-12.4%[15.4 µM]	.	.	.	.	.
CCN(CC)C(=O)c1sc2c(c1C)c(=O)n(-c1ccc(OC)cc1OC)c(=O)n2CC(=O)Nc1ccccc1	-8.2%	.	-0.5	.	-5.5%	-2.7%	.	.	.	.	.
N#Cc1ccccc1S(=O)(=O)N1CCN(CC(O)COc2ccccc2F)CC1 (stereo not given)	-12.9%	15.8µM*	-21.7	-9.2%	-8.2%	-1.1%	?	-9.6%	7.7%	2.8%	8.7%

Screening data: PubChem BioAssay, National Center for Advancing Translational Sciences (NCATS)
